# Laboratory results taken from the supplement of paper PMC11577813, “Eurasian spruce bark beetle detects lanierone using a highly expressed specialist odorant receptor, present in several functional sensillum types” (BMC Biology, 2024).
# ± gives the standard deviation of the averaged measurements.
# System: (4S)-cis-verbenol A-neuron OSN class
# Test: net action potential response of A-neuron (blank-subtracted) (spikes/s (Hz)); higher = stronger excitation
# Details: 10 µg on filter paper; neuron: A neuron (large spike amplitude)
# Experimental: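 Single sensillum recordings from antennal olfactory sensilla of live adult Ips typographus. Each compound was 10 µg in paraffin oil on filter paper, delivered as a 0.5 s puff. Net response = spikes in the first 0.5 s of response minus the 0.5 s pre-stimulus count, doubled to give Hz, with blank response subtracted. Values are for the large-spike A-neuron class of each of seven sensillum types that co-house the lanierone B-neuron; N = 1-4 sensilla, averaged.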
row,Compound,net action potential response
1,CC(=O)OC/C=C(\C)CCC=C(C)C [Geranyl acetate],-2.67 ± 4.2
2,CCCCCC(O)CC (racemic) [(±)-3-Octanol],-6.67 ± 1.1
3,CC12CCC(CC1=O)C2(C)C (racemic) [(±)-Camphor],-2.67 ± 8.1
4,CCCCCC=O [Hexanal],0.667 ± 5
5,"COc1ccc(C)cc1OC [3,4-Dimethoxytoluene]",-2.67 ± 2.3
6,C=Cc1ccc(OC)cc1 [4-Vinyl anisole],0.667 ± 5
7,CC(C)=CCC/C(C)=C/C=O [Citral (E/Z mix)],0 ± 3.5
8,CC1(C)C2CC=C(CO)C1C2 (racemic) [(±)-Myrtenol],4.67 ± 1.1
9,CC1=CCC2CC1C2(C)C (stereo not drawn) [(+)-α-Pinene],-2 ± 7.2
10,CC(C)[C@@]12CC[C@@](C)(O)[C@@H]1C2 [(+)-trans-4-Thujanol],-0.667 ± 3.1
11,CCC/C=C\CO,1.33 ± 4.2
12,C=CC(=C)CC(O)C=C(C)C (racemic) [(±)-Ipsdienol],-2.67 ± 2.3
13,CC1=C[C@@H](O)[C@H]2C[C@@H]1C2(C)C [(-)-trans-Verbenol],52.7 ± 13
14,CCC1CCC2(CCCO2)O1 (racemic) [(±)-Chalcogran],1.33 ± 5
15,CCCCCCO [1-Hexanol],-1.33 ± 4.6
16,COc1ccc(C)cc1 [4-Methyl anisole],4.67 ± 4.6
17,C=CCc1ccc(OC)c(OC)c1 [Eugenol methyl ether],-0.667 ± 8.1
18,Cc1ccc(C(C)C)cc1 [p-Cymene],-2 ± 4
19,"c1ccc2c(c1)CCO2 [2,3-Dihydrobenzofuran]",0 ± 2
20,CCC/C=C/C=O [(E)-hex-2-enal],4 ± 10

row,Compound,net action potential response
1,C=Cc1ccccc1 [Styrene],1.33 ± 9
2,CC(=O)OCCC(C)C [3-Methylbutyl acetate],-4 ± 4
3,CC(C)CCO [3-Methyl-1-butanol],6 ± 7.2
4,CCc1ccc(O)c(OC)c1 [4-Ethylguaiacol],2 ± 6
5,C=CC(=C)CCC=C(C)C [Myrcene],2 ± 4
6,CC[C@H]1O[C@]2(C)CCC[C@H]1O2 (racemic) [(±)-exo-Brevicomin],-3.33 ± 4.2
7,CC1=CCC2CC1C2(C)C (stereo not drawn) [(-)-α-Pinene],-2.67 ± 3.1
8,CC1=CCC(C(C)C)=CC1 [γ-Terpinene],-5.33 ± 4.2
9,CC(=O)OCc1ccccc1 [Benzyl acetate],1.33 ± 8.1
10,C[C@H]1C(=O)C[C@H]2C[C@@H]1C2(C)C [(-)-Pinocamphone],2.67 ± 6.4
11,C=C1CCC2(C(C)C)CC12 (racemic) [(±)-Sabinene],-4 ± 7.2
12,C=CC(C)(C)O [2-Methyl-3-buten-2-ol],-4 ± 4
13,C=C(C)C1CC=C(C)C(=O)C1 (racemic) [(±)-Carvone],2 ± 4
14,CC1=CC(C)(C)C=C(O)C1=O [Lanierone],1.33 ± 5.8
15,C=C1[C@@H]2CC[C@@H](C2)C1(C)C (racemic) [(±)-Camphene],4 ± 3.5
16,"CC12CCC(CC1)C(C)(C)O2 [1,8-Cineole]",1.33 ± 4.2
17,COc1ccccc1 [Anisole],1.33 ± 7.6
18,CC(=O)CC/C=C(\C)CCC=C(C)C [Geranylacetone],3.33 ± 6.1
19,CCC(C)CO (racemic) [(±)-2-Methyl-1-butanol],-1.33 ± 4.2
20,C[C@]12CCC[C@](C)(OC1)O2 (racemic) [(±)-Frontalin],-2 ± 4
